The nature of assay [1]: Primary qHTS for inhibitors of nuclear receptor binding SET domain protein 2 (NSD2) in an RCH-ACV wild type WT cells (2C) (AID 1645877). Further: potency means the concentration at half of the fitted maximal effect; nearly all actives have a fitted effect of over 70% in size. The note with it: RCH-ACV (leukaemia line) NSD2 WT (2C) viability, CellTiter-Glo, 72 h; series mostly up to 44.9 µM.
Assay [2] has as its target Metallo-beta-lactamase type 2 (Klebsiella pneumoniae) (UniProt C7C422). The assay can be described thus: qHTS to identify inhibitors of the New Delhi Metallo-beta-lactamase (NDM): assay validation screen against the NCATS LOPAC Collection (AID 1794843). Further: potency means the concentration at half of the fitted maximal effect.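 On activity change, negative = inhibition: nitrocefin turnover by NDM-1 measured as 485 nm absorbance at plateau; on the % scale 0 is the no-effect control and ±100 the full control effect.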 Particulars: NDM-1 enzyme, nitrocefin hydrolysis, absorbance 485 nm; series mostly up to 38.4 µM. The essentials: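 Enzyme 2 nM final, 50 mM HEPES pH 7.0, 1 uM ZnSO4, 0.01% Tween20; cpds in DMSO, preincub w/ enzyme; + nitrocefin (50 uM stock); A485 at plateau; no-enzyme column as blank.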

Assay [3] has as its target Glutathione peroxidase 1 (Homo sapiens) (UniProt P07203). The assay can be described thus: Primary qHTS Assay for Inhibitors of Recombinant Selenoprotein Glutathione Peroxidase 1 (GPX1) (AID 1845191). Further: nearly all actives have a fitted effect of over 65% in size. Particulars: recombinant GPX1, GR-coupled NADPH fluorescence, 15 min; series mostly up to 48.8 µM. Summed up: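 NADPH consumption tracked by fluorescence at 340/450 nm between t=0 and t=15 min, room temperature. Final mix: 10 nM GPX1, 100 nM glutathione reductase, 1 mM GSH, 0.5 mM NADPH, 0.5 mM cumene hydroperoxide, 0.01% BSA; 30 min compound–enzyme preincubation.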

In assay [4] the target is Rap guanine nucleotide exchange factor 3 (Homo sapiens) (UniProt O95398). The assay can be described thus: Confirmatory qHTS for antagonist of cAMP-regulated guanine nucleotide exchange factor 3 (EPAC1) (AID 1645880). Further: nearly all actives have a fitted effect of over 55% in size. Further: potency means the concentration at half of the fitted maximal effect. The note with it: EPAC1 Rap1B-BODIPY-GDP exchange, fluorescence; series mostly up to 115 µM. Summed up: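 Released BODIPY-GDP fluoresces less than Rap1-bound BODIPY-GDP; the signal is followed at 480/540 nm at 5-min intervals over 30 min, after 5 min at room temperature. Reactions contain 100 nM EPAC1, 250 nM RAP1B-BODIPY-GDP and 50 uM GDP; results are normalized to ATA and DMSO.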

Assay [5] shares this target. The assay can be described thus: Confirmatory qHTS for agonist of cAMP-regulated guanine nucleotide exchange factor 3 (EPAC1) (AID 1645881). Further: nearly all actives have a fitted effect of over 75% in size. Further: potency means the concentration at half of the fitted maximal effect. The note with it: EPAC1 Rap1B BODIPY-GDP exchange fluorescence; series mostly up to 154 µM.
Assay [6] has as its target Rap guanine nucleotide exchange factor 4 (Homo sapiens) (UniProt Q8WZA2). Nature of the assay: Confirmatory qHTS for agonist of cAMP-regulated guanine nucleotide exchange factor 4 (EPAC2) (AID 1645884). Further: nearly all actives have a fitted effect of over 65% in size. Further: potency means the concentration at half of the fitted maximal effect. Particulars: EPAC2 GEF activity, Rap1B-BODIPY-GDP fluorescence; series mostly up to 154 µM.
Assay [7] has the same target. Nature of the assay: Confirmatory qHTS for antagonist of cAMP-regulated guanine nucleotide exchange factor 4 (EPAC2) (AID 1645885). Further: potency means the concentration at half of the fitted maximal effect; nearly all actives have a fitted effect of over 25% in size. The note with it: EPAC2 Rap1B-BODIPY-GDP exchange fluorescence, biochemical; series mostly up to 114 µM.
The target in assay [8] is Catechol O-methyltransferase (Homo sapiens) (UniProt P21964). The assay can be described thus: Confirmatory Screen for Target Class Profiling of Small Molecule Inhibitors of Methyltransferases (AID 1745852; calls by dose curve; further: potency means the concentration at half of the fitted maximal effect; on activity change, negative = inhibition: on the % scale 0 is the no-effect control and ±100 the full control effect). Particulars: MTase-Glo luminescence, SAH detection, recombinant enzyme; measured here: COMT max response; stronger effect = lower value.
The target in assay [9] is Guanidinoacetate N-methyltransferase (Homo sapiens) (UniProt Q14353). The description is as above. Particulars: MTase-Glo luminescence, SAH detection, recombinant enzyme; activity change, negative = inhibition: at 57.3 µM (top of the series).
Assay [10] concerns the target Nicotinamide N-methyltransferase (Homo sapiens) (UniProt P40261). Described as above. The note with it: MTase-Glo luminescence, SAH detection, recombinant enzyme; measured here: NNMT max response; stronger effect = lower value.
Assay [11] has as its target Phenylethanolamine N-methyltransferase (Homo sapiens) (UniProt P11086). The description is as above. The note with it: MTase-Glo luminescence, SAH detection, recombinant enzyme; measured here: PNMT max response; stronger effect = lower value.
Assay [12] deals with Rap guanine nucleotide exchange factor 3 (Homo sapiens) (UniProt O95398). Nature of the assay: Counterscreen qHTS for antagonist of cAMP-regulated guanine nucleotide exchange factor 3 (EPAC1) (AID 1645888). Further: % of control where 0% means no effect. Particulars: Rap1B-BODIPY-GDP nucleotide exchange, fluorescence; series mostly up to 154 µM. The essentials:
(§1)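 Rap1B-BODIPY-GDP 250 nM + GDP 50 uM; cpds 7-pt, final 9.74 nM–152 uM (activator mode) or from 7.32 nM upwards (inhibitor mode); RT; FI 480/540 nm at 5 and 30 min, then ± cAMP, reread.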

For assay [13] the target is unchanged. The assay can be described thus: Counterscreen qHTS for agonist of cAMP-regulated guanine nucleotide exchange factor 3 (EPAC1) (AID 1645889). Further: % of control where 0% means no effect; nearly all actives have a fitted effect of over 40% in size. The note with it: EPAC1 Rap1B-BODIPY-GDP exchange, fluorescence; series mostly up to 154 µM. Summed up:
as §1

“And” between values parts separate entries of the source, which are not always exact repeats. Equal values may be shown once. Results filed as inconclusive are left out. The source made the active and inactive calls. Unless noted, the call rests on the fitted dose curve; in most records, active means well fitted curve in the direction sought with a large enough effect; inconclusive means small, poorly fitted or top-dose-only effect, or another doubt; inactive means no such curve, though single readings can be large; an effect the other way counts as inactive or inconclusive.

Consider nine molecules from PubChem BioAssay (NCATS).

Rap guanine nucleotide exchange factor 3 (Homo sapiens), sequence (O95398 whole entry, looked up): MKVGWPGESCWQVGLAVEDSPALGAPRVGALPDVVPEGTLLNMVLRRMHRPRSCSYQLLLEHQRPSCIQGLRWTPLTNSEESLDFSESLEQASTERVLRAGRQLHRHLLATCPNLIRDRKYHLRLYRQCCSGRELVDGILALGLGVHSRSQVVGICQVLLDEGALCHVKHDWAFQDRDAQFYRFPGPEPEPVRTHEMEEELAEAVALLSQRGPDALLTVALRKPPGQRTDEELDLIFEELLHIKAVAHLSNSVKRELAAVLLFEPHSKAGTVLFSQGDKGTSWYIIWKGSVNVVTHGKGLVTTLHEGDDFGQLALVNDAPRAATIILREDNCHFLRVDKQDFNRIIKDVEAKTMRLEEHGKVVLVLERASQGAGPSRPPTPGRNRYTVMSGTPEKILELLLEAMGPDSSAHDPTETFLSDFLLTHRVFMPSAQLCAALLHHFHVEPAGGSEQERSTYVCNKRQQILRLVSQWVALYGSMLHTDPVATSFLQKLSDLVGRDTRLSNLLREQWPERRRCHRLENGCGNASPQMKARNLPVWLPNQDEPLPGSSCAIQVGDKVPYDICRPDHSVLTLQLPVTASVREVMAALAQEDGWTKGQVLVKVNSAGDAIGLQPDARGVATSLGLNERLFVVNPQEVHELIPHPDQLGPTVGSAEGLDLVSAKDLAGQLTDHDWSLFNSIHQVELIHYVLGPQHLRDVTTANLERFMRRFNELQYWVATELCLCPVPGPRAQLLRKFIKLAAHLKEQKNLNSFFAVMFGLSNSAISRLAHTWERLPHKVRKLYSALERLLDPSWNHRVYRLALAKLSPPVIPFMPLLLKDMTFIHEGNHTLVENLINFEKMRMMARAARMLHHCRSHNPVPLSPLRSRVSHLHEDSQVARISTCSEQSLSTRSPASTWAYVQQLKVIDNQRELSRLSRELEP
Nicotinamide N-methyltransferase (Homo sapiens), sequence (P40261 whole entry, looked up): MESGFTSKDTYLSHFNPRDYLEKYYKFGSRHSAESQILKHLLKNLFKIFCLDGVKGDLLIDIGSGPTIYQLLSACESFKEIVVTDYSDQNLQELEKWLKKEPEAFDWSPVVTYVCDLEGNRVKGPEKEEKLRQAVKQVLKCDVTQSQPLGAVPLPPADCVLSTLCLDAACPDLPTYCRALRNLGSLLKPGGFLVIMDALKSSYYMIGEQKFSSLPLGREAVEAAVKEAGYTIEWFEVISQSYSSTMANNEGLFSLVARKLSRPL
Metallo-beta-lactamase type 2 (Klebsiella pneumoniae), sequence (C7C422 whole entry, looked up): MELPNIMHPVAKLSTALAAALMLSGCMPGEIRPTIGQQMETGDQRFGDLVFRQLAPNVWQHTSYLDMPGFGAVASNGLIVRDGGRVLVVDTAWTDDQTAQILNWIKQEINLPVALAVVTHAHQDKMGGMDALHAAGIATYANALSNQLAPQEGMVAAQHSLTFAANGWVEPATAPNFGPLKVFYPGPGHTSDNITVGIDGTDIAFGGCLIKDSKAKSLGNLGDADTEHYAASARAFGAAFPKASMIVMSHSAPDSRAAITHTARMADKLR
Glutathione peroxidase 1 (Homo sapiens), sequence (P07203 whole entry, looked up): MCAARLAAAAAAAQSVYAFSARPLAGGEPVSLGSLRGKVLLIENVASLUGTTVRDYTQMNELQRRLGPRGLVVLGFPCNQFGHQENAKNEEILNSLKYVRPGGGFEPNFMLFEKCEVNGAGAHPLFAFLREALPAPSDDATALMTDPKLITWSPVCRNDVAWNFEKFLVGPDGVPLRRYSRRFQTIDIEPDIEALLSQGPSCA
Rap guanine nucleotide exchange factor 4 (Homo sapiens), sequence (Q8WZA2 whole entry, looked up): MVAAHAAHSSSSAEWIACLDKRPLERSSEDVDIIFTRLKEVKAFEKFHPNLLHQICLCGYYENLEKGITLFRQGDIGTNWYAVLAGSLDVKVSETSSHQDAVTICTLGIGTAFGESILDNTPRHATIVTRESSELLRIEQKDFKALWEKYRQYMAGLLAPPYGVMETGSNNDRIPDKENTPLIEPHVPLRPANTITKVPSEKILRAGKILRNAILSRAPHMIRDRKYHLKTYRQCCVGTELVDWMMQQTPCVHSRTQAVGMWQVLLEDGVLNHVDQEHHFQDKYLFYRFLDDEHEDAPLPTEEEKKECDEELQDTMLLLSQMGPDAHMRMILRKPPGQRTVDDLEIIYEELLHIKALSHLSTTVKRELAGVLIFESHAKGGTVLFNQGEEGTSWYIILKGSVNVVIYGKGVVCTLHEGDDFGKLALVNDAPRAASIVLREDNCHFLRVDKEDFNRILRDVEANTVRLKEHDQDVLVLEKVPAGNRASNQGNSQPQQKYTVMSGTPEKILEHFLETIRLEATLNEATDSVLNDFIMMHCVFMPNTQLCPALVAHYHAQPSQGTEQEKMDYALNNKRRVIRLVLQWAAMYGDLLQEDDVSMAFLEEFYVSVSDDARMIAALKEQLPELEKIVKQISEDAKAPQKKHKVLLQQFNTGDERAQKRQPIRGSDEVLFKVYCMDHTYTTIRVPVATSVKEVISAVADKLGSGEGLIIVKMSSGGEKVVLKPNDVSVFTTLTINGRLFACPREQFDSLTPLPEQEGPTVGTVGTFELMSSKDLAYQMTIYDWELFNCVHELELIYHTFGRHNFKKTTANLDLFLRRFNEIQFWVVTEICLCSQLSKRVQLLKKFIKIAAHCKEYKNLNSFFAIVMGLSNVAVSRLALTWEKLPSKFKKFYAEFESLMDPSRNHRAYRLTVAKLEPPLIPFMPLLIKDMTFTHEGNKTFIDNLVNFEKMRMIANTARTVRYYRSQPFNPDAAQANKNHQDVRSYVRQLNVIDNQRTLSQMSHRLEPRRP
Phenylethanolamine N-methyltransferase (Homo sapiens), sequence (P11086 whole entry, looked up): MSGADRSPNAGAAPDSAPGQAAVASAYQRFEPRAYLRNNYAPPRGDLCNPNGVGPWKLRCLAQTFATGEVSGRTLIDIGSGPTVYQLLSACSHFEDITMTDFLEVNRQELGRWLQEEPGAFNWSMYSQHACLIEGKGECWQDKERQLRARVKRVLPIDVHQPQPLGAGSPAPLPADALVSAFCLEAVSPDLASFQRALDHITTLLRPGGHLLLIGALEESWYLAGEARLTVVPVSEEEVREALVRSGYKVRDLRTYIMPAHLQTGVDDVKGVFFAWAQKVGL
Catechol O-methyltransferase (Homo sapiens), sequence (P21964 whole entry, looked up): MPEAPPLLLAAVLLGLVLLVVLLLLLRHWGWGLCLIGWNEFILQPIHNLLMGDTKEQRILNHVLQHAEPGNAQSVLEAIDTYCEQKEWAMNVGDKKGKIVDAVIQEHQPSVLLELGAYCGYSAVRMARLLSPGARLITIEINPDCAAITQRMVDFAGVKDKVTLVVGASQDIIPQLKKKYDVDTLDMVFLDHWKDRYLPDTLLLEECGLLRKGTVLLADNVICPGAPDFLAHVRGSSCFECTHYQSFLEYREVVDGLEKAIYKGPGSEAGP

`O=C1Cc2c([nH]c3ccc(Br)cc23)-c2ccccc2N1`: the Potency in [1] was 5.8 µM (active). The Potency entry in assay [2] and in [3] was “inactive” each time.

With `Nc1ncnc2c1nc(Sc1ccc(Cl)cc1)n2[C@H]1OC2COP(=O)(O)O[C@@H]2C1O` (stereo not given in full), the Potency in assay [4] is 789 nM (active); in [5] it was 998 nM (active); in assay [6], 1.77 µM (active); in [7], 1.97 µM (active). The Potency result in assay [2] and in [3] was “inactive” each time.

Consider `Nc1ccc2c3c(cccc13)C(=O)NC2=O`, for which the activity in assay [8] is 1.42%; in [10] it was -4.84%; in assay [11], 2.54%. Moreover, the activity change, negative = inhibition in [9] came to 4.2%. The Potency entry in assay [2] and in assay [3] was “inactive” throughout.

Regarding `c1ccc(C(NCc2cccnc2)(c2ccccc2)c2ccccc2)cc1`, the Potency entry in [4], in [5], in assay [2] and in [3] was “inactive” each time. Besides, the Potency in assay [7] is 1.11 µM (active).

In the case of `CC(C)(CO)Cc1cc(C(C)(C)C)c(O)c(C(C)(C)C)c1`, the Potency result in [5], in [6], in assay [2] and in assay [3] was “inactive” throughout. The Potency in assay [7] is 49.4 µM (active).

Regarding `O=C(O)C1=CC(=C(c2ccc(O)c(C(=O)O)c2)c2ccc(O)c(C(=O)O)c2)C=CC1=O`, the activity in assay [8] is -24.2%; in assay [10], -4.1%; in [11], 2.52%. For the same molecule, the Potency in assay [9] was 24.3 µM (active); in assay [2], 1.26 µM (active).

As for `CCCC(=O)NCCc1c2n(c3ccc(OC)cc13)CCCc1ccccc1-2`, the Potency result in assay [4], in assay [5], in [6], in assay [2] and in assay [3] was “inactive” each time. In addition, the Potency in assay [7] was 7.84 µM (active).

For `Nc1ncnc2c1c(-c1ccc(Oc3ccccc3)cc1)cn2C1CCCC1`, the Potency in assay [1] was 2.59 µM (active). Besides, the Potency entry in assay [2] and in [3] was “inactive” throughout.

Regarding `CCCC[C@@]1(C2CCCC2)Cc2cc(OCC(=O)O)c(Cl)c(Cl)c2C1=O`, the Potency entry in [5], in [6], in assay [2] and in assay [3] was “inactive” each time. In addition, in assay [7], the Potency is 6.01 µM (active) and 3.5 µM (active). The outcome in assay [12] and in [13] was “inactive” in each case. The values for the activity in assay [8], in assay [10] and in assay [11] were 8.39%, -66.3% and 7.03%, respectively. In addition, the activity change, negative = inhibition in assay [9] is 7.65%.
